Screens: PubChem, Broad Institute
This is a sample that favours compounds with a hit; in the whole collection about 2.1% have one here.
CASP6 VEID inh: caspase-6 (human) enzyme inhibition; P55212; purified caspase-6, Z-VEID-R110 cleavage fluorescence; inhibition, % at 12.5 µM; hit rate 0.53% among 350,000; AID 686996;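 active means mean inhibition across replicates at least about 35%, with every replicate also reaching that limit, limit read from the data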
Target sequence (P55212 24-179 limits assumed): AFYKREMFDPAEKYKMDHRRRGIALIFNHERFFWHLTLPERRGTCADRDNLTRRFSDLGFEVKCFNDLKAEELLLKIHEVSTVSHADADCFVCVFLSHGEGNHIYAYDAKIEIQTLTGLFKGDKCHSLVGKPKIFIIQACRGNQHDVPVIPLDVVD
Target sequence (P55212 194-293 limits assumed): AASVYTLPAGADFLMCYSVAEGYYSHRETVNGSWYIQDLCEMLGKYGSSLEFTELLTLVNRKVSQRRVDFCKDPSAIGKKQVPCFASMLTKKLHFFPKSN
NSD2 HMT inh: NSD2 (human) methyltransferase inhibition. O96028. NSD2 peptide methylation, AlphaScreen, 120 min. inhibition, % at 12.5 µM. hit rate 0.54% among 310,000. AID 743445; in the data active means inhibition above about 50%
ARNT-TACC3 inh: disrupts binding between human ARNT and TACC3. hit rate 0.66% among 390,000. AlphaScreen His-ARNT PAS-B/GST-TACC3 binding, luminescence; TACC3 fragment carries E629A point mutation. AID 623870. inhibition, % at 9.99 µM;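 active means mean inhibition of replicates at least 50% and at least half of replicates each reaching 50%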
SIRT5 inh: inhibitors of human sirtuin-5 desuccinylase; Purified SirT5, succinyl-peptide AMC, trypsin-coupled fluorescence; inhibition, % at 15 µM; hit rate 1.1% among 330,000; in the data active means inhibition above about 15%
Target sequence (Q9NXA8 whole entry, looked up): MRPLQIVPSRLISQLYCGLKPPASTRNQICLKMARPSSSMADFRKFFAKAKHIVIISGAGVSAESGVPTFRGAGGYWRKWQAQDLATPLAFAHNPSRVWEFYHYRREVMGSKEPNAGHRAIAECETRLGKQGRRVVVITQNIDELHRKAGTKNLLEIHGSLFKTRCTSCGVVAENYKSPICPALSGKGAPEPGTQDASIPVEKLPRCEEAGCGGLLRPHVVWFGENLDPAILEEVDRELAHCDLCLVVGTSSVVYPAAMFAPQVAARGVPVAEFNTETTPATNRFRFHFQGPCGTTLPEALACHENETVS
PfHsp90 set2: inhibits growth of yeast expressing Plasmodium falciparum Hsp90. S. cerevisiae expressing PfHsp90, BacTiter-Glo ATP, 48 h; yeast lacking PDR1 and PDR3 efflux regulators. hit rate 0.32% among 310,000. AID 504621. inhibition, % at 9.4 µM;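 active means every replicate shows inhibition above about 80%, whatever the replicate mean, limit read from the data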
ARNT Alpha ctr-1: counter-screen for ARNT/TACC3 inhibitors: AlphaScreen artifacts | shares compounds with ARNT-TACC3 inh | hit rate 50% among 1,200 | His-ARNT PASB-GST AlphaScreen artifact counter-screen, luminescence | AC50, µM (doses to about 68 µM);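 active means every separate test run was called active for a drop in luminescence, with AC50 within twice the top valid dose, actives reach about 71 µM in these data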
ARNT Alpha ctr-2: counter-screen for ARNT-TACC3 inhibitors: AlphaScreen artifacts; AID 720564; AC50, µM; Dual-tagged His-ARNT PASB-GST AlphaScreen artifact counter-screen; hit rate 70% among 45; shares compounds with ARNT-TACC3 inh;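 active means luminescence drop, with half-maximal potency fitted within twice the sample's top valid dose, cut at about 70 µM in these data; inactive means the rest, including signal moving the wrong way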
A number is an active result; n = inactive; x = no result shown; + = active, no number.

SMILES	CASP6 VEID inh	NSD2 HMT inh	ARNT-TACC3 inh	SIRT5 inh	PfHsp90 set2	ARNT Alpha ctr-1	others
CC(C)NC(=O)N(C)C[C@H]1OCCCC[C@H](C)Oc2ccc(NC(=O)Cc3ccccc3)cc2C(=O)N([C@H](C)CO)C[C@H]1C	n	x	106	n	x	n
O=C1N/C(=C/c2cccn2-c2ccccc2)C(=O)N1Cc1ccccc1F	x	n	n	x	n	x
C[C@@H]1CN([C@H](C)CO)C(=O)c2cc(N(C)C)ccc2O[C@@H](C)CCCCO[C@H]1CN(C)Cc1ccccc1	n	x	n	n	x	x
CCCNC(=O)N[C@@H]1CC[C@@H](CC(=O)NC2CCC2)O[C@@H]1CO	n	x	n	n	x	x
c1ccc(-c2nnc(-c3ccccn3)nc2N2CCC(C3CCCCC3)C2)cc1 (stereo unspecified)	x	x	x	x	x	5.28µM
C[C@@H]1CN([C@H](C)CO)C(=O)c2cc(N(C)C)ccc2O[C@@H](C)CCCCO[C@@H]1CN(C)Cc1ccc2c(c1)OCO2	n	x	57	n	x	58µM
O=C(C[C@H]1CC[C@@H]2[C@H](COC[C@H](O)CN2Cc2ccc(F)cc2)O1)NCc1ccncn1	n	x	n	n	x	x
O=C(N/N=C/c1cc(Cl)ccc1O)c1cccnc1	n	n	58	n	n	60µM
COc1ccc(C(=O)NNC(=O)Cc2coc3cc(OC)ccc23)cc1	n	n	57.5	x	n	n
COCC(=O)Nc1ccc2c(c1)OC[C@@H](C)N(CCC(F)(F)F)C[C@@H](C)[C@H](OC)CN(C)C2=O	n	x	n	n	x	x
O=C(N=C1c2ccccc2CN1c1cccc(S(=O)(=O)N2CCOCC2)c1)c1ccccc1	x	n	x	x	x	x
O=C1CCN(Cc2ccccc2)C=C1c1ccc(C(F)(F)F)cc1	n	x	+	n	n	n
Cc1cccc(CSc2cccc3cccnc23)c1	x	n	61.7	x	x	13.1µM
C[C@H]1CCCCO[C@H](CN(C)C(=O)Nc2ccc(F)cc2)[C@@H](C)CN([C@@H](C)CO)C(=O)c2cc(NC(=O)c3ccccc3)ccc2O1	n	x	n	n	x	x
O=C(Nc1ccc(Br)cn1)c1cccc(C(=O)Nc2ccc(Br)cn2)c1	x	n	+	n	n	n
O=C(CSc1ccc(-c2ccccn2)nn1)NC1CCCCC1	n	n	54.9	n	n	25.6µM	ARNT Alpha ctr-2=19.8
CC(C)NC(=O)Nc1ccc2c(c1)C(=O)N([C@@H](C)CO)C[C@H](C)[C@@H](CN(C)C)OCCCC[C@H](C)O2	n	x	109	n	x	n
O=C(Nc1nnc(-c2ccncc2)o1)c1ccccc1	n	n	51.6	n	n	n
CCOc1cc(CNCc2ccccc2)ccc1OCC(=O)NC1CCCCC1	n	n	x	n	n	x
N/C(=N\OC(=O)c1ccc2ccccc2c1)c1ccncc1	n	n	n	n	n	x
CC(C)NC(=O)Nc1ccc2c(c1)C(=O)N([C@H](C)CO)C[C@@H](C)[C@@H](CN(C)C(=O)Nc1ccccc1)OCCCC[C@@H](C)O2	n	x	66	n	x	n
O=C(NC[C@H]1CC[C@@H]2[C@@H](CN2S(=O)(=O)c2ccccc2[N+](=O)[O-])O1)Nc1ccccc1	n	x	x	n	x	x
O=C(Nc1nc(-c2ccccn2)cs1)C12CC3CC(CC(O)(C3)C1)C2	n	n	70.6	n	n	62.3µM
Cn1c(N)c(C(=O)c2cc(-c3ccccn3)nc3ccccc23)c(=O)[nH]c1=O	x	n	28.9	x	x	n
CCCCCOc1ccc(NC(=O)CSc2cccc3cccnc23)cc1	n	n	58.0	x	n	63.4µM
SMILES	CASP6 VEID inh	NSD2 HMT inh	ARNT-TACC3 inh	SIRT5 inh	PfHsp90 set2	ARNT Alpha ctr-1	others
N/C(=N\NS(=O)(=O)c1cc(C(F)(F)F)cc(C(F)(F)F)c1)c1ccccn1	n	n	56.8	n	n	n
COc1ccc(S(=O)(=O)Nc2ccc3c(c2)C(=O)N([C@@H](C)CO)C[C@@H](C)[C@@H](CN(C)S(=O)(=O)c2ccc(F)cc2)OCCCC[C@@H](C)O3)cc1	n	x	n	n	x	x
COCC(=O)N(C)C[C@@H]1Oc2ncc(-c3ccccc3OC)cc2C(=O)N([C@@H](C)CO)C[C@H]1C	n	x	x	n	x	x
CO[C@H]1CN(C)C(=O)c2cc(NC(=O)NC(C)C)ccc2OC[C@H](C)N(CCC(F)(F)F)C[C@@H]1C	x	x	n	x	x	x
O=C(Nc1nccs1)c1cnccn1	x	n	51.4	x	n	n
Cc1cccc(CSc2nn3c(=O)c(C)nnc3s2)c1	x	n	x	x	n	x
COc1ccc(S(=O)(=O)N2CCCCN3[C@H](C2)[C@H](c2ccc(C#CC4CC4)cc2)[C@@H]3CO)cc1	n	x	n	n	x	x
COc1ccc(S(=O)(=O)n2oc(=O)cc2-c2ccccc2)cc1OC	x	n	+	x	n	7.84µM
CC(C)C#Cc1ccc2c(c1)O[C@@H](CN(C)C(=O)CN(C)C)[C@@H](C)CN([C@@H](C)CO)S2(=O)=O	n	x	99	n	x	n
O=C(C[C@H]1CC[C@H](NC(=O)Nc2ccccc2F)[C@@H](CO)O1)NCc1ccc(Cl)cc1	n	x	n	n	x	x
COCCCN=Cc1c(-c2ccccc2)[nH]n(-c2nc3ccccc3s2)c1=O	n	n	57.6	n	n	n
O=C(CSc1ccc(-c2ccccn2)nn1)NCc1ccc(F)cc1	n	n	54.7	n	n	29µM
CO[C@@H]1CN(C)C(=O)c2cc(NS(=O)(=O)c3ccccc3)ccc2OC[C@H](C)NC[C@H]1C	n	x	n	x	x	x
COc1ccc(CN(C)C[C@H]2Oc3ccc(NC(=O)CCCCCC(=O)Nc4ccccc4N)cc3CC(=O)N([C@@H](C)CO)C[C@H]2C)cc1	n	x	x	x	x	x
O=C(Nc1ccc2c(c1)OCO2)c1ccc2c(c1)OCO2	x	n	52.2	x	n	n
COC(=O)c1[nH]c2ccc(C)cc2c1NC(=O)c1ccccc1[N+](=O)[O-]	x	n	54.3	x	n	n
CCOC(=O)CSc1cccc2cccnc12	x	n	56.6	x	n	9.31µM
CN(C)CC(=O)N[C@@H]1CC[C@@H](CCNC(=O)C2CCCCC2)O[C@H]1CO	n	x	n	n	x	x
COc1ccc(S(=O)(=O)N(C)C[C@@H]2OCCCC[C@H](C)Oc3ccc(N(C)C)cc3C(=O)N([C@@H](C)CO)C[C@@H]2C)cc1	n	x	n	n	x	x
O=c1[nH]cnc2c1C(c1ccccc1[N+](=O)[O-])c1c(nc[nH]c1=O)O2	x	n	50	x	n	n
COc1cc2c(cc1OC)C(Cc1ccccc1[N+](=O)[O-])=NCC2	n	n	39	n	n	n
OC[C@@H]1[C@@H](c2ccccc2)C2(CN(Cc3nccs3)C2)N1Cc1cccnc1	n	x	x	n	x	x
CCCC#Cc1ccc2c(c1)O[C@H](CN(C)Cc1ccc3c(c1)OCO3)[C@H](C)CN([C@@H](C)CO)S2(=O)=O	n	x	n	n	x	x
Cc1cc(C)c(NC(=O)CSc2nnc(-c3ccccn3)n2N)c(Cl)c1	n	n	54.2	n	n	n
CN1C(=O)c2cc(NC(=O)Cc3cccs3)ccc2OC[C@H]2O[C@@H](CC(=O)NCCc3ccncc3)CC[C@@H]21	n	x	n	n	x	x
CC1CCN(S(=O)(=O)c2ccc(C(=O)Nc3nnc(-c4ccccn4)o3)cc2)CC1	n	n	n	n	n	x	ARNT Alpha ctr-2=n
O=C(NC[C@@H]1[C@H](c2ccccc2)[C@H](CO)N1Cc1ccccn1)C1CC1	n	x	45.9	n	x	n
O=C(O)COc1ccccc1/C=N/NC(=O)c1cc(-c2ccc(Cl)cc2)nc2ccccc12	n	n	41.5	n	n	56µM
COc1ccc2c3c(n(C)c2c1)[C@H](CO)N(Cc1ccncc1)CC31CN(C(=O)C2CCC2)C1	n	x	x	n	x	x
CCOc1ccc(NC(=O)NCc2ccccn2)cc1	n	n	n	n	n	x
